Source: PubChem
Only some compounds are listed: those with a hit (about 2.4% of all), similar ones and a draw of the others.
ULK1 primary = human ULK1 kinase inhibition, primary screen; AID 1259251; AlphaScreen Atg13 phosphorylation by ULK1, luminescence; inhibition, % at 5.96 µM; 1.9% of 30,000 active; in the data active = inhibition above about 43%
ASK1 inh = inhibitors of human ASK1 kinase; Q99683; AlphaScreen MKK6 phosphorylation by ASK1, luminescence; inhibition, % at 7.44 µM; 0.99% of 22,000 active; in the data active = inhibition above about 35%
Large screens that a line does not name were inactive.

CNC(=O)c1ccccc1Nc1cc(Nc2ccc3[nH]c(=O)oc3c2)ncc1C(F)(F)F	ULK1 primary 79
NC(=O)c1ccc2[nH]nc(-c3cccc(OCCN4CCCCC4)c3)c2c1	ULK1 primary 61
COc1cc2nc(Nc3ccncc3)nc(Nc3ccc(NC(C)=O)cc3)c2cc1OC	none
CCN(CC)C(=O)C1CCCN(c2cccc(C(=O)NCCN3CCOCC3)n2)C1 (stereo not drawn)	none
Cc1nc(Nc2cc(Nc3ccccc3S(=O)(=O)NC(C)C)c(C(F)(F)F)cn2)cc(-c2cncnc2)n1	ULK1 primary 45
NC(=O)c1ccc(-c2nc(Nc3ccc(N4CCOCC4)cc3)c3ncn(Cc4ccc(C(F)(F)F)cc4)c3n2)cc1	none
Cn1ccc2cc(-c3nc(C(=O)NC4CCN(Cc5ccccc5)CC4)cs3)ccc21	none
CC(=O)c1cccc(-c2nc(C(=O)NCCN(C(C)C)C(C)C)cs2)c1	none
O=C(Nc1ccc(N2CCOCC2)cc1)C1CCN(c2ccc(Nc3ccc(C(F)(F)F)cc3)nn2)CC1	none
O=C(CN1C(=O)NC2(CCN(Cc3ccccc3)CC2)C1=O)N1CCOCC1	none (no result: ASK1 inh)
Cc1nc(NC(C)c2ccccc2)cc(-c2ccccc2F)n1 (stereo not drawn)	none (no result: ASK1 inh)
COc1cc2nc(Nc3ccccc3)nc(Nc3ccccc3)c2cc1OC	none
N#Cc1cc(-c2ccnc(Nc3ccc(N4CCNCC4)cc3)n2)cc(N2CCOCC2)c1	ULK1 primary 92.7
N#Cc1cc(-c2ccnc(Nc3ccc(CN4CCCCC4)cc3)n2)cc(N2CCOCC2)c1	ULK1 primary 70.9
c1ccc(CN2CCC(Nc3cc(N4CCOCC4)ncn3)CC2)cc1	none
CC(=O)Nc1ccc(Nc2nc(NC3CCC(O)CC3)nc3c2ncn3C(C)C)cc1 (stereo not drawn)	ULK1 primary 62
CCn1cc(-c2ccc3cnc(Nc4ccc(-n5cnc(N6CCOCC6)n5)cc4)nc3c2Cl)cn1	ULK1 primary 78
Cn1c(Nc2nc3ccc(C(=O)NCc4cccc(C(F)(F)F)c4)cc3s2)nc2ccccc21	none
O=C1CCCN1CCn1cnc2c(Nc3ccccc3)nc(N3CCN(c4ccccn4)CC3)nc21	none
O=C(Nc1nccs1)c1cc(-c2ccccc2)n[nH]1	none
O=C(NC1CC1)c1ccc(-c2nc(NCc3cccc(C(F)(F)F)c3)c3ncn(-c4ccsc4)c3n2)cc1	none
Cc1cc(-c2ccc(N=Nc3c(S(=O)(=O)O)cc4cc(S(=O)(=O)O)cc(N)c4c3O)c(C)c2)ccc1N=Nc1c(S(=O)(=O)O)cc2cc(S(=O)(=O)O)cc(N)c2c1O	ULK1 primary 80.9 (no result: ASK1 inh)
O=C(NCc1cccnc1)c1ccc2nc(-c3ccccc3)sc2c1	none
CCNc1nc(Nc2cc(OC)c(OC)c(OC)c2)c2[nH]cnc2n1	none
O=C1CCCN1CCCNc1nc(Nc2ccc(-n3ccnc3)cc2)nc2nc[nH]c12	ULK1 primary 58
COc1ccc(Nc2nccc(-c3cncc(N4CCOCC4)c3)n2)cc1OC	ULK1 primary 47
N[C@H]1CCC[C@H](C(=O)Nc2ccc3cnccc3c2)C1	ULK1 primary 75
COc1cc(Nc2nc(Nc3ccccc3)c3[nH]cnc3n2)cc(OC)c1OC	ULK1 primary 65.0
O=C(NC1CCN(Cc2ccccc2)CC1)c1csc(N2CCc3ccccc3C2)n1	none
CCCNc1nc(Cl)ncc1C	none
CNS(=O)(=O)c1ccccc1Nc1cc(Nc2ccc3c(c2)CCC(=O)N3)ncc1C(F)(F)F	ULK1 primary 90
CCN(CC)C(=O)C1CCCN(c2ncc(C(=O)Nc3ccc(Oc4ccccc4)cc3)s2)C1 (stereo not drawn)	none
COc1cc(Nc2nc(N3CCc4ccccc4C3)nc3c2ncn3C2CCCCC2)cc(OC)c1OC	none
CNC(=O)c1ncccc1Nc1cc(Nc2ccc3c(c2)CCC(=O)N3)ncc1C(F)(F)F	ULK1 primary 48
COc1ccc(-c2nc3c(NCCN(C(C)C)C(C)C)ncnc3n2C(C)C)cc1	none
COc1cc(C(=O)NS(=O)(=O)c2ccccc2C)ccc1Cc1cn(C)c2ccc(NC(=O)OC3CCCC3)cc12	ULK1 primary 65.4 (no result: ASK1 inh)
C[C@H](Cc1ccc(O)c(O)c1)[C@@H](C)Cc1ccc(O)c(O)c1	ULK1 primary 77.7 (no result: ASK1 inh)
CC(C)N(CCNc1nc(-c2ccc(C(=O)NC3CC3)cc2)nc2c1ncn2C1CCCCC1)C(C)C	none
CC(C)n1cnc2c(Nc3ccccc3)nc(NC3CCC(O)CC3)nc21 (stereo not drawn)	ULK1 primary 56
O=C(Nc1ccc2[nH]ncc2c1)C1CCCN1C(=O)Nc1ccc(Br)cc1 (stereo not drawn)	none
CN(C)CCOc1cc(-c2ccnc(N)n2)ccc1NC(=O)C1COc2ccccc2C1 (stereo not drawn)	none
COc1cc(Nc2nc(Nc3cc(OC)c(OC)c(OC)c3)c3ncn(-c4ccsc4)c3n2)cc(OC)c1OC	none
NC(=O)c1ccccc1Nc1ccnc(Nc2ccc(N3CCNCC3)cc2)c1	ULK1 primary 48
c1ccc(Oc2ccc(Nc3ccnc(N4CCc5ccccc5C4)n3)cc2)cc1	none
CC(=O)c1cccc(-c2nc(Nc3ccc(N4CCOCC4)cc3)c3ncn(C(C)C)c3n2)c1	ULK1 primary 56
FC(F)(F)c1cccc(CNc2nc(Nc3ccccn3)nc3c2ncn3-c2ccsc2)c1	none
O=C(OC[C@H]1O[C@H](OC(=O)c2cc(O)c(O)c(OC(=O)c3cc(O)c(O)c(O)c3)c2)[C@H](OC(=O)c2cc(O)c(O)c(OC(=O)c3cc(O)c(O)c(O)c3)c2)[C@@H](OC(=O)c2cc(O)c(O)c(OC(=O)c3cc(O)c(O)c(O)c3)c2)[C@@H]1OC(=O)c1cc(O)c(O)c(OC(=O)c2cc(O)c(O)c(O)c2)c1)c1cc(O)c(O)c(OC(=O)c2cc(O)c(O)c(O)c2)c1	ULK1 primary 85.6 (no result: ASK1 inh)
CNC(=O)c1ccccc1Nc1cc(Nc2ccc3[nH]nc(C4=CCNCC4)c3c2)ncc1C(F)(F)F	none
c1ccc(OCCNc2nc(Nc3ncccn3)nc3c2ncn3-c2ccsc2)cc1	none
CC(=O)Nc1ccc(Nc2nc(Nc3cccc(N(C)C)c3)nc3c2ncn3C(C)C)cc1	none
CC1CN(c2ncn(-c3ccc(Nc4ncc5ccc(-c6cnn(C)c6)c(Cl)c5n4)cc3)n2)CC(C)O1 (stereo not drawn)	ULK1 primary 53
Cn1nccc1Nc1nc(C(=O)NCCCN2CCCC2=O)cs1	none
Oc1c(Cl)cc(Cl)c2cccnc12	none (no result: ASK1 inh)
CNC(=O)c1ccc2cnc(Nc3ccc(-n4cnc(N5CCOCC5)n4)cc3)nc2c1	ULK1 primary 50
COc1ccc(-c2nc(N)c3ncn(-c4ccsc4)c3n2)cn1	none
CCN(CC)C(=O)C1CCCN(c2nc(Nc3ccc(N4CCOCC4)cc3)c3ncn(-c4ccccc4)c3n2)C1 (stereo not drawn)	none
c1ccc(-c2ncn(-c3ccc(Nc4nccc(-c5cccc(N6CCOCC6)c5)n4)cc3)n2)nc1	none
O=c1cc(CN2CCOCC2)c2ccc(O)cc2o1	none (no result: ASK1 inh)
CN(C)CCNC(=O)c1cccc(-n2cc(NC(=O)Nc3ccccc3Cl)cn2)c1	none
O=C1CCCN1CCCNc1nc(Nc2ccncc2)nc2nc[nH]c12	ULK1 primary 55
COc1cc(-c2cn[nH]c2)ccc1NC(=O)C1COc2ccc(C)cc2C1 (stereo not drawn)	none
O=C(NCc1cccnc1)c1cccc(Cl)n1	none
O=C1CCCN1CCCNc1nc(Nc2ccccc2)nc2nc[nH]c12	ULK1 primary 46
CC(N)(Cc1ccc(O)c(O)c1)C(=O)O (stereo not drawn)	ULK1 primary 84.8 (no result: ASK1 inh)
O=C(NCCO)C1CCN(c2ccc(Nc3ccc(C(F)(F)F)cc3)nn2)CC1	ULK1 primary 46.4
COc1cc2nc(NCc3ccc4c(c3)OCO4)nc(NCCO)c2cc1OC	none
OC1CCC(Nc2nc(Nc3ccccc3)c3ncn(-c4ccccc4)c3n2)CC1 (stereo not drawn)	none
NC(=O)c1nccnc1Nc1ccnc(Nc2ccc(N3CCOCC3)cc2)c1	none
COc1ccc(-c2nc(Nc3ccc(N4CCOCC4)cc3)c3ncn(C(C)C)c3n2)cn1	none
COc1ccccc1/C=N\NC(N)=S	none (no result: ASK1 inh)
c1ccc(N2CCN(c3nc(NC4CC4)c4ncn(-c5ccsc5)c4n3)CC2)nc1	none
O=C(NC1CC1)c1cccc(NS(=O)(=O)c2ccc(-c3ncnc4[nH]ccc34)cc2)c1	ULK1 primary 43.5
